ADAM17 inh: inhibits human ADAM17. inhibition, % at 6.95 µM. hit rate 0.83% among 370,000. AID 720648. recombinant ADAM17, EDANS/DABCYL FRET peptide cleavage. P78536;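 active = inhibition above the mean of compounds lying between control limits plus 3 SD, set per campaign, cut at about 8.5% in these data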
ADAM10 inh: ADAM10 inhibition, QFRET primary screen | recombinant ADAM10, EDANS/DABCYL FRET peptide cleavage, 3 h | inhibition, % at 7 µM | hit rate 0.62% among 370,000;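 active = inhibition above a per-campaign cutoff equal to the mean of compounds falling between control-based bounds plus 3 SD, cut at about 20% in these data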
GC-B act: GC-B (human) receptor activation | P20594 | HEK293-GC-B cells, CNP EC30, cGMP TR-FRET; 0% at EC30 CNP, 100% saturating CNP | activation, % at 10 µM | hit rate 0.11% among 370,000;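 active = activation at 10 µM reaching about 35% in either raw or pattern-adjusted values, limit read from the data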
GC-A act: GC-A (human) enzyme activation; hit rate 0.14% among 370,000; activation, % at 10 µM; HEK293 GC-A cells, cGMP TR-FRET, EC30 ANP; 0% at EC30 ANP, 100% saturating ANP; P16066; AID 1671463; in the data active = activation above about 40%
proKLK7 act: activates the human kallikrein-7 zymogen | purified proKLK7, EDANS-DABCYL substrate fluorescence; 100% is mature enzyme control, 0% vehicle | activation, % at 7 µM | hit rate 0.9% among 370,000;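 active = activation above the mean of all tested compounds plus 3 SD, computed per campaign excluding outliers beyond control limits, cut at about 13% in these data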
KLK7 act conf: confirmation of human kallikrein-7 zymogen activators; shares compounds with proKLK7 act; purified proKLK7, EDANS-DABCYL substrate fluorescence; scaled: vehicle 0, mature enzyme 100; activation, % at 7 µM; hit rate 68% among 3,200; AID 686949;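 active = activation, as change over the incubation, above the mean of all tested compounds plus 3 SD, cut at about 13% in these data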
EDANS interfere: optically interferes with EDANS-DABCYL signal, flagging KLK7 hits; shares compounds with proKLK7 act; EDANS-DABCYL substrate fluorescence interference, no enzyme, 4 h; solvent 0%, active enzyme control 100%; activation, % at 7 µM; hit rate 80% among 3,200;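 active = activation above the all-compound mean plus 3 SD, ignoring values outside control-based bounds, cut at about 4.8% in these data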;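 note: value is the 4 h activation minus the activation read at time zero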
EDANS interf: optically interferes with EDANS-DABCYL fluorescence, kallikrein-7 activator counter-screen; shares compounds with proKLK7 act; AID 720493; EC50, µM; EDANS-DABCYL peptide fluorescence interference, no enzyme; hit rate 20% among 250;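 active = compounds that raise the fluorescence signal in this interference counterscreen, with EC50 at or below 10 µM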;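 note: intact quenched peptide substrate alone read at 355 nm excitation and 520 nm emission; signal is fluorescence gain from T0 to T4 after four hours at room temperature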
Large screens that a line does not name were inactive (follow-up assays come after a bar, where shown). Most compounds without a hit are left out; they make up all but 2.2% or so of the library.

O=C(c1cnn2c(C(F)(F)F)cc(-c3ccc(Br)cc3)nc12)N1CCOCC1	none
Cc1cccn2c(=O)c3cc(C(=O)NCC4CCCO4)c(=N)n(CCN4CCOCC4)c3nc12 (configuration not stated)	proKLK7 act 14.2 | KLK7 act conf inactive | EDANS interfere 9.4
C[C@H]1[C@@H](OC(=O)Nc2ccc(C(F)(F)F)cc2)CC[C@@]23CCCN2C(=O)CCC[C@@H]13	none (no result: proKLK7 act)
CC(Oc1ccc2cc(-c3ccccc3)c(=O)oc2c1)C(=O)NCC1CCC(C(=O)O)CC1 (configuration not stated)	proKLK7 act 64 | KLK7 act conf 65 | EDANS interfere 77
CCCN1C(=O)c2ccccc2NC1c1ccc(OC)cc1O (configuration not stated)	proKLK7 act 18.6 | KLK7 act conf 15.0 | EDANS interfere 15.8
C=CS(=O)(=O)N(Cc1nnn(Cc2ccccc2)c1Br)[C@@H](CC(C)C)C(=O)OC	none
Cc1csc(NC(=O)c2ccc(COc3ccccc3F)o2)n1	none
CC(C)(C)CC(C)(C)Nc1c(-c2ccc(O)cc2)nc2cnccn12	proKLK7 act 39 | KLK7 act conf inactive | EDANS interfere inactive
Cn1c(=O)c2nc(NCc3ccccc3)cnc2n(C)c1=O	proKLK7 act 15.0 | KLK7 act conf 30.5 | EDANS interfere 39.9
CNc1cncc(-c2ccoc2)n1	proKLK7 act 20.3 | KLK7 act conf 28.1 | EDANS interfere 30.4
Cc1cc(=O)n2cc(-c3ccccc3)nc2[nH]1	proKLK7 act 16.2 | KLK7 act conf inactive | EDANS interfere inactive
COc1ccc(-c2cc(C(=O)OC3CCOC3=O)c3ccccc3n2)cc1 (configuration not stated)	proKLK7 act 97 | KLK7 act conf inactive | EDANS interfere 12
O=C(NC1=NCCS1)c1cc(-c2cccs2)nc2ccccc12	proKLK7 act 35 | KLK7 act conf inactive | EDANS interfere inactive
O=C1/C(=C/C=C/c2ccccc2)Oc2c1ccc(O)c2CN1CCN(CCO)CC1	none
CC(C#N)(NC(=O)COC(=O)c1ccccc1NCCO)C1CC1 (configuration not stated)	proKLK7 act 19 | KLK7 act conf 25 | EDANS interfere 34
O=C1CCCC2=C1C(c1ccc(O)cc1)c1c(ccc3ccccc13)N2 (configuration not stated)	proKLK7 act 19.5 | KLK7 act conf inactive | EDANS interfere inactive
Nc1ccc2nc(-c3cc(Cl)c(N)c(Cl)c3)[nH]c2c1	proKLK7 act 23.5 | KLK7 act conf 20.8 | EDANS interfere 12.8 | EDANS interf inactive
COC(=O)c1ccc(OCC(O)CN2CCc3cc(OC)c(OC)cc3C2c2ccccc2)cc1 (configuration not stated)	proKLK7 act 66.9 | KLK7 act conf inactive | EDANS interfere inactive
N#CC1=C(SCC(=O)c2cc3ccccc3oc2=O)NC(=O)C(C#N)C12CCCC2 (configuration not stated)	proKLK7 act 27.0 | KLK7 act conf 54.8 | EDANS interfere 53.8
CNc1cncc(-c2cccc(NS(C)(=O)=O)c2)n1	proKLK7 act 129.6 | KLK7 act conf 44.7 | EDANS interfere 56.5
Cc1ccc(-n2c(Cc3cccs3)nnc2SCc2ccc(C#N)cc2)cc1	none
CCc1ccc2c(CN3CCN(Cc4ccccc4)CC3)cc(=O)oc2c1	none
Cc1nc2c(C)cccc2c2c1CCN2c1ccccc1F	proKLK7 act 157 | KLK7 act conf 61 | EDANS interfere 69
CC(C)Cn1c(N)c(C(=O)COC(=O)c2nccnc2N)c(=O)n(C)c1=O	proKLK7 act 13 | KLK7 act conf inactive | EDANS interfere inactive
CCC(=O)N1CCc2cc(OC)c(OC)cc2C1COc1ccc(C(=O)OC)cc1 (configuration not stated)	none
CSc1ccc(CN(C)C(=O)c2ccc(S(=O)(=O)Nc3c(C)n(C)n(-c4ccccc4)c3=O)cc2)cc1	none
CCOC(=O)NN1C(=O)c2ccccc2NC1c1ccccn1 (configuration not stated)	none
Cc1ccc(S(=O)(=O)NC(C(=O)Oc2ccc3ccc(=O)oc3c2)c2ccccc2)cc1 (configuration not stated)	proKLK7 act 63.1 | KLK7 act conf 329.0 | EDANS interfere 377.0
Cc1ccc(C(=O)N(C)[C@H]2C[C@H]3c4[nH]c5c(-c6cccc(C)c6)cccc5c4CCN3C[C@H]2[C@H](C)O)cc1	none
CCOC(=O)c1c(-c2ccccc2)oc2ccc(OCC(=O)NNC(=O)CCCC(=O)O)cc12	proKLK7 act 13 | KLK7 act conf inactive | EDANS interfere inactive
CSC1=NSC2=NC(=O)/C(=C\c3coc4ccccc4c3=O)C(=N)N12	none
Cc1cccn2c(=O)c3cc(C#N)c(=NC(=O)c4ccco4)n(Cc4ccco4)c3nc12	none
CN(C)[C@H]1CCN(c2ccc3c(c2)O[C@@H]2CCN(C2)S3(=O)=O)C1	none
C=CC[C@@H](CC(=O)N[C@@H](CO)Cc1ccccc1)C(=O)N[C@@H](COC(=O)[C@@H](CC=C)CC(=O)OC(C)(C)C)Cc1c[nH]c2ccccc12	none
CC(=O)c1ccc(-c2nc3ccccc3n2C)o1	proKLK7 act 67 | KLK7 act conf 57 | EDANS interfere 59
Cc1cccn2c(=O)c3cc(C(=O)NCc4ccccc4)c(=N)n(CCCN4CCOCC4)c3nc12	proKLK7 act 18 | KLK7 act conf inactive | EDANS interfere inactive
Cc1ccc(-n2c(SCC(=O)Nc3ccc(S(=O)(=O)Nc4nccs4)cc3)nnc2-c2cccs2)cc1	none
CC1CC(=O)C2=C(C1)Nc1nc3ccccc3n1C2c1cccnc1 (configuration not stated)	proKLK7 act 76 | KLK7 act conf 64 | EDANS interfere 72
O=C(NC1CCCC1)c1cc2c(=O)n3ccccc3nc2s1	proKLK7 act 61 | KLK7 act conf 75 | EDANS interfere 66
COc1ccc(OCCCC(=O)Nc2cccc(SC)c2)cc1	none
Cc1cccn2c(=O)c3cc(C(=O)N4CCCC(C)C4)sc3nc12 (configuration not stated)	none
[C-]#[N+][C@]12C(=O)[C@H](C=C(Cl)[C@@]1(C)C=C)C(C)(C)[C@H]1C(=O)N(C)c3cccc2c31	none
CCN(C[C@H]1[C@@H](c2ccc(C3=CCCC3)cc2)[C@H](CO)N1c1nc(C)c(C)s1)S(=O)(=O)c1ccccc1[N+](=O)[O-]	none
O=C(NC(=S)Nc1ccc(S(=O)(=O)Nc2nccs2)cc1)c1ccccc1	none
Cc1ccc(-n2c(SCC(=O)Nc3ccccc3-c3ccccc3)nnc2-c2ccccc2)cc1	none
COCCNc1nnnc2c1sc1nc(N3CCOCC3)c3c(c12)CC(C)(C)OC3	none
